The values below come from PubChem BioAssay.

The source made the active and inactive calls. Unless noted, no rule for the calls is given here.

Experiment [1] can be described thus: compound effects on lung adenocarcinoma cell viability – A549, calcein-AM fluorescence, 48 h, basal, profiling panel (AID 1162). Also: test concentration not given here. To be noted: higher = more signal.
The nature of experiment [2]: compound effects on differentiated 3T3-L1 adipocyte viability – cell-based, 3T3-L1 adipocytes, calcein-AM fluorescence, 48 h, basal, profiling panel (AID 1163). Also: test concentration not given here. Particulars: 3T3-L1 adipocytes viability, higher = more signal.
A short description of experiment [3]: compound effects on hepatocellular carcinoma cell viability – HepG2, calcein-AM fluorescence, 48 h, basal, profiling panel (AID 1164). Also: test concentration not given here. To be noted: higher = more signal.
Experiment [4] is described as follows: compound effects on multiple myeloma cell viability – MM1S, calcein-AM fluorescence, 48 h, basal, profiling panel (AID 1165).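 Also: viability of MM1S multiple myeloma cells under basal unstimulated conditions; test concentration not given here.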 To be noted: higher = more signal.
Experiment [5] is described as follows: calcein-AM signal in unstimulated myeloma cells – cell-based, calcein-AM fluorescence, 48 h, PK04 Diversity Set, profiling panel (AID 1166).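 Also: cells grown under basal conditions without added stimulus; test concentration not given here.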 Particulars: RPMI8226 myeloma viability, higher = more signal.
Experiment [6] in a line: JC-1 mitochondrial signal, unstimulated HepG2 cells – cell-based, JC-1 fluorescence, 24 h, 100 nL compound, profiling panel (AID 1167). Also: test concentration not given here. Particulars: HepG2 mitochondrial potential, higher = more signal.
Experiment [7] is described as follows: JC-1 mitochondrial signal, unstimulated adipocytes – cell-based, JC-1 fluorescence, 3T3-L1 adipocytes, 24 h, 100 nL compound, profiling panel (AID 1168). Also: test concentration not given here. Particulars: JC-1 mitochondrial fluorescence, higher = more signal, called active from +8 up or from −8 down.
Experiment [8] is described as follows: JC-1 mitochondrial signal, unstimulated myeloma cells – cell-based, JC-1 fluorescence, RPMI8226, 24 h, 100 nL compound, profiling panel (AID 1169). Also: test concentration not given here. Particulars: JC-1 mitochondrial potential fluorescence, higher = more signal.
A short description of experiment [9]: JC-1 mitochondrial signal, unstimulated MM1S myeloma – cell-based, JC-1 fluorescence, 24 h, 100 nL compound, profiling panel (AID 1170). Also: test concentration not given here. Particulars: MM1S mitochondrial potential, higher = more signal.
The nature of experiment [10]: resazurin metabolic signal in A549 cells – cell-based, resazurin fluorescence, 24 h, PK04 Diversity Set, profiling panel (AID 1171). Also: test concentration not given here. To be noted: A549 viability, higher = more signal, called active from +8 up or from −8 down. Background: Resazurin is reduced to fluorescent resorufin, in cell work by metabolically active cells.
Experiment [11] is described as follows: resazurin metabolic signal in HepG2 cells – cell-based, resazurin fluorescence, 24 h, PK04 Diversity Set, profiling panel (AID 1172). Also: test concentration not given here. To be noted: HepG2 viability, higher = more signal.
Experiment [12] can be described thus: budding yeast growth changes without added modifier – OD600, strain BY4716, 24 h, basal condition, primary screen (AID 1173). Particulars: S. cerevisiae BY4716 growth, OD600, 24 h; higher = more signal, called active from +8 up or from −8 down.
The nature of experiment [13]: viability profiling in MM1S myeloma cells – cell-based, resazurin fluorescence, basal, 24 h, PK04 Diversity Set, profiling panel (AID 1174). Also: test concentration not given here. Particulars: higher = more signal, called active from +8 up or from −8 down.
Experiment [14] addresses Dihydroorotate dehydrogenase (quinone), mitochondrial (Plasmodium falciparum (isolate 3D7)) (UniProt Q08210). The experiment in a line: inhibition of P. falciparum DHODH – biochemical, C-terminal His tag, absorbance 600 nm, primary screen (AID 1175).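 Also: recombinant parasite enzyme with a five histidine tag at its C terminus; test concentration not given here.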 Particulars: PfDHODH enzyme, DCIP absorbance 600 nm; higher = more signal, called active from +8 up or from −8 down.
Experiment [15] in a line: inhibition of PAO1 biofilm formation – strain PAO1, LB-PBS medium, absorbance 600 nm, primary screen (AID 1176). Also: test concentration not given here. To be noted: P. aeruginosa PAO1 growth/biofilm, A600, 12 h; higher = more signal.
Experiment [16] can be described thus: growth modulation of vineyard yeast isolate – strain RM11-1a, OD600, basal, 24 h, primary screen (AID 1177).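 Also: cultures grown under basal conditions with no added stressor; test concentration not given here.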 To be noted: S. cerevisiae RM11-1a growth, OD600, 24 h; higher = more signal, called active from +8 up or from −8 down.
A short description of experiment [17]: growth of efflux-deficient E. coli DRC39 – strain DRC39, OD650, 24 h, E. coli filamentation inducers, primary screen (AID 1178).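 Also: growth measured as culture turbidity by optical density at 650 nm; test concentration not given here.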 To be noted: E. coli DRC39 acrAB, higher = more signal, called active from +8 up or from −8 down.
The nature of experiment [18]: growth of efflux-deficient E. coli DRC39 – strain DRC39, OD650, 48 h, E. coli filamentation inducers, primary screen (AID 1179).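 Also: screen aims at cell division blockers that make cells filament.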 To be noted: E. coli DRC39 delta-acrAB growth, higher = more signal, called active from +8 up or from −8 down.
A short description of experiment [19]: viability profiling in RPMI8226 myeloma cells – cell-based, resazurin fluorescence, basal, 24 h, PK04 Diversity Set, profiling panel (AID 1180).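 Also: RPMI8826 multiple myeloma cell line at 5000 cells per well; test concentration not given here.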 Particulars: higher = more signal.
For experiment [20], the target named is E3 ubiquitin-protein ligase XIAP (Homo sapiens) (UniProt P98170). The experiment in a line: small molecules binding XIAP protein – biophysical, small-molecule microarray, fluorescence 635 nm, primary screen (AID 1181).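 Also: score merges 667 nm emission and signal to noise over triplicate slides.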 Particulars: higher = more signal.
Sequence of E3 ubiquitin-protein ligase XIAP (Homo sapiens) (P98170 whole entry, looked up): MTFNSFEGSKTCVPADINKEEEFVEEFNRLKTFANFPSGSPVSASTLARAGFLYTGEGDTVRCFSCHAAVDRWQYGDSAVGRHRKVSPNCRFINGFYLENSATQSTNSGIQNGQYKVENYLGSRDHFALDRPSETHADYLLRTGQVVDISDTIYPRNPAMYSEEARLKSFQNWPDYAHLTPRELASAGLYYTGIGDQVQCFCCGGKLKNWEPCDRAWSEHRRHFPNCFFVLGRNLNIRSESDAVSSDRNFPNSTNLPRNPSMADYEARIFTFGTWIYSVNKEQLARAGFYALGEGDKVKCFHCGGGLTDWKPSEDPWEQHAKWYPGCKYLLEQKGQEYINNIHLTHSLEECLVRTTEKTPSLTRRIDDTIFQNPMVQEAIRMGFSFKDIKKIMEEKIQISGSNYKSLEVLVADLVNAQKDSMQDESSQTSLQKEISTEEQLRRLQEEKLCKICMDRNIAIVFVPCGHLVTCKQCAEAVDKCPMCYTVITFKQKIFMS

Sequence of Dihydroorotate dehydrogenase (quinone), mitochondrial (Plasmodium falciparum (isolate 3D7)) (Q08210 whole entry, looked up): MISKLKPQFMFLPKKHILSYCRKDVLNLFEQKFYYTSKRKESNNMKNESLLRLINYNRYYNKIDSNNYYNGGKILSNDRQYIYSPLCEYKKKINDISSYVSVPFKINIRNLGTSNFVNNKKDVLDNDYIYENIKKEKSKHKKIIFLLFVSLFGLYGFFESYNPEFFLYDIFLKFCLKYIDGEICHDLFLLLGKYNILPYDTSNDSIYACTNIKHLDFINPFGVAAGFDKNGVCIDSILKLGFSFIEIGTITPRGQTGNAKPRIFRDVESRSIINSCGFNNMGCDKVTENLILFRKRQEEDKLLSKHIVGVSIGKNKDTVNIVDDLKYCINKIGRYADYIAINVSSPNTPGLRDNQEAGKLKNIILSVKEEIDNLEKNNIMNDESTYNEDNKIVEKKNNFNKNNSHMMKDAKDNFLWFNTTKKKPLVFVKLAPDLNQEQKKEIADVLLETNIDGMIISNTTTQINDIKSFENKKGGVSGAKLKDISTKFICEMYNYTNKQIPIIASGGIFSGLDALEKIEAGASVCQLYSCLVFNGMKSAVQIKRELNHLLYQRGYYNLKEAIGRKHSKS

For the compound `[N-]=[N+]=NCc1ccccc1[C@H]1OC(c2ccc(OCCCO)cc2)=N[C@@]1(CCS(=O)(=O)c1ccccc1)C(=O)O`, the z-score in [1] is 0.0952; in experiment [2], 0.0313; in experiment [3], 0.35; in [4], 0.263; in experiment [5], -0.829; in experiment [6], -1.24. Moreover, the z-score in experiment [7] was -1.02 (inactive); in experiment [8], -0.278; in [9], -0.479; in experiment [10] it was 0.355 (inactive); in experiment [11], 0.086; in experiment [12] it was -1.04 (inactive). The z-score is -0.389 (inactive) in experiment [13]; -0.0304 (inactive) in experiment [15]; -0.81 (inactive) in [16]; -0.589 (inactive) in [17]; -0.336 (inactive) in [18]; 0.0678 in experiment [19]. Besides, the figures for the composite z-score in experiment [14] and in experiment [20] were -1.14 (inactive) and 0.273, respectively.
As for `COc1ccc([Si](C)(C)[C@H]2[C@H](CC(=O)N(CCO)Cc3ccccc3)O[C@@]3(C(=O)N(c4ccccc4)c4ccccc43)[C@@H]2C)cc1`, the z-score in experiment [1] is -3.41; in experiment [2] it was -1.38; in experiment [3], -4.61; in experiment [4], -2.69; in experiment [5] it was -4.38; in experiment [6], -2.35. Further, the z-score is 0.938 (inactive) in experiment [7]; -1.11 in [8]; -2.27 in [9]; -3.43 (inactive) in experiment [10]; -4.7 in [11]; 0.148 (inactive) in experiment [12]. In addition, the z-score in [13] is -8.42 (active); in experiment [15], 0.838 (inactive); in experiment [16] it was 0.29 (inactive); in experiment [17], 0.997 (inactive); in experiment [18], -0.0322 (inactive); in experiment [19], -6.25. In addition, the composite z-score was 0.531 (inactive) in experiment [14] and 0.226 in [20].
In the case of `CN1C2C=C(c3ccc(CO)cc3)C(C3C(=O)N(C(N)=O)C(=O)C32)C1C1CC1` (stereo not given), the z-score in experiment [1] was -0.497; in experiment [2] it was 0.0457; in [3] it was -0.157; in experiment [4] it was 0.341; in experiment [5], -0.773; in experiment [6], -0.391. The z-score in experiment [7] was -0.242 (inactive); in experiment [8], -0.482; in [9] it was 0.326; in experiment [10], 0.182 (inactive); in [11], -0.41; in [12], 1.31 (inactive). The z-score in experiment [13] is -0.611 (inactive); in experiment [15], 0.354 (inactive); in [16], 0.718 (inactive); in [17] it was 0.0605 (inactive); in [18] it was 0.213 (inactive); in experiment [19], -0.641. The composite z-score is 0.437 (inactive) in experiment [14] and -0.0745 in experiment [20].
Take `COc1ccc([Si](C)(C)[C@H]2[C@H](CC(=O)N3CCC[C@H]3CO)O[C@@]3(C(=O)N(C)c4c(Br)cc(C)cc43)[C@@H]2C)cc1`: the z-score is 0.709 in experiment [1]; -0.333 in experiment [2]; -0.232 in [3]; 0.0328 in experiment [4]; -0.63 in experiment [5]; 0.604 in experiment [6]. In addition, the z-score in experiment [7] is 0.123 (inactive); in [8] it was -0.126; in experiment [9], -0.468; in experiment [10], 0.809 (inactive); in [11], 0.728; in experiment [12], -0.966 (inactive). Moreover, the z-score in experiment [13] was 0.968 (inactive); in experiment [15] it was 0.92 (inactive); in [16], 0.301 (inactive); in [17], 0.541 (inactive); in experiment [18], 0.24 (inactive); in [19] it was 0.235. The composite z-score in experiment [14] is -1.3 (inactive); in [20], 1.43.
For the compound `C=CCNC(=O)[C@@H]1[C@H]2C(=O)O[C@H](c3ccccc3)[C@H](c3ccccc3)N2[C@H](c2ccc(OCCO)cc2)[C@@]12C(=O)N(C(=O)OCCOC)c1ccccc12`, the z-score in experiment [1] was -0.514; in experiment [2], 0.484; in [3], 0.332; in [4], 0.374; in [5], -0.562; in experiment [6], 2.15. The z-score in [7] is 0.89 (inactive); in [8], -1.05; in experiment [9], 0.332; in [10], -0.0659 (inactive); in experiment [11], 0.0303; in experiment [12] it was 1.98 (inactive). The z-score in [13] is -0.522 (inactive); in [15], 2.69 (inactive); in [16], 3.16 (inactive); in [17] it was 0.446 (inactive); in experiment [18], 0.282 (inactive); in [19], -0.289. The composite z-score in experiment [14] is 0.659 (inactive); in experiment [20], 0.0623.
Regarding `COc1ccc(C(O)C2C=CC3C(=O)N(c4ccccc4)C(=O)C3N2Nc2ccccc2F)c2ccccc12` (stereo not given), the z-score in experiment [1] is 0.23; in experiment [2], -0.229; in experiment [3], -0.737; in experiment [4], -1.91; in experiment [5], -1.61; in experiment [6], -1.78. Also, the z-score in [7] is 0.385 (inactive); in experiment [8], -0.172; in experiment [9], -0.754; in experiment [10] it was 0.473 (inactive); in experiment [11], -1.83; in [12], -1.71 (inactive). Further, the z-score in experiment [13] was -0.042 (inactive); in [15], 1.15 (inactive); in [16], -0.0824 (inactive); in [17], -0.203 (inactive); in [18], -0.617 (inactive); in experiment [19], 0.0565. The values for the composite z-score in experiment [14] and in experiment [20] were -0.588 (inactive) and 0.253, respectively.
Regarding `[N-]=[N+]=NCc1ccccc1C[C@]1(C(=O)N2CCCCC2)COC(c2ccc(OCCCO)cc2)=N1`, the z-score was 0.139 in experiment [1]; -0.288 in experiment [2]; -0.689 in experiment [3]; -3.54 in experiment [4]; -4.52 in experiment [5]; -0.792 in [6]. Besides, the z-score in experiment [7] is 0.607 (inactive); in [8] it was -1.22; in experiment [9], -1.98; in [10], 0.898 (inactive); in [11], 0.894; in experiment [12], -0.749 (inactive). Further, the z-score in [13] is -0.0967 (inactive); in experiment [15] it was 0.0405 (inactive); in experiment [16] it was 2.36 (inactive); in [17], 1.4 (inactive); in experiment [18], 0.815 (inactive); in [19] it was 0.791. In addition, the figures for the composite z-score in [14] and in experiment [20] were -0.0119 (inactive) and -0.0604, respectively.
As for `COC(=O)C[C@H]1O[C@]2(C(=O)N(C)c3ccccc32)[C@@H](C)[C@@H]1[Si](C)(C)c1ccccc1`, the z-score in experiment [1] is -0.843; in experiment [2] it was 1.01; in experiment [3] it was -1.05; in experiment [4], -0.344; in experiment [5] it was -0.0598; in experiment [6] it was -0.57. Also, the z-score in experiment [7] is 0.611 (inactive); in [8], -0.0109; in [9], 0.425; in [10], 1.38 (inactive); in [11], 1.45; in [12], -2.07 (inactive). Moreover, the z-score in experiment [13] was 0.317 (inactive); in [15], -1.24 (inactive); in [16], -0.136 (inactive); in experiment [17], 0.709 (inactive); in experiment [18], -0.106 (inactive); in experiment [19], 1.22. For the same compound, the values for the composite z-score in experiment [14] and in experiment [20] were -0.343 (inactive) and 0.135, respectively.
